Results filed as inconclusive are left out. Calls of active or inactive are those of the source.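 The calls were made as follows, unless noted: active = viability at or below 27.92% in each of two runs, the all-compound median minus 4 SD; inconclusive = no clear call, values can overlap the other calls; inactive = the rest.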

The nature of assay [1]: reducers of endogenous Her2 protein level, primary screen, SKBR3 breast tumor cells, AlphaScreen, ATP viability (AID 461;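 active = Her2 level under about 52% in both replicate screens, with viability over 70% of control, limit read from the data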;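 as to Her2 level: lower value means less Her2 protein in the cells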;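 as to viability: percent of carrier control wells set as 100% viability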). Conditions: 18-24 h, measured here: SKBR3 viability, ATP luminescence, at 10 µM. In general terms: Bead proximity is the source of the signal in Alpha formats.
The target in assay [2] is Receptor tyrosine-protein kinase erbB-2 (Homo sapiens) (UniProt P04626). The description is as above. Conditions: 18-24 h, at 10 µM, stronger effect = lower value.
Sequence of Receptor tyrosine-protein kinase erbB-2 (Homo sapiens) (P04626 whole entry, looked up): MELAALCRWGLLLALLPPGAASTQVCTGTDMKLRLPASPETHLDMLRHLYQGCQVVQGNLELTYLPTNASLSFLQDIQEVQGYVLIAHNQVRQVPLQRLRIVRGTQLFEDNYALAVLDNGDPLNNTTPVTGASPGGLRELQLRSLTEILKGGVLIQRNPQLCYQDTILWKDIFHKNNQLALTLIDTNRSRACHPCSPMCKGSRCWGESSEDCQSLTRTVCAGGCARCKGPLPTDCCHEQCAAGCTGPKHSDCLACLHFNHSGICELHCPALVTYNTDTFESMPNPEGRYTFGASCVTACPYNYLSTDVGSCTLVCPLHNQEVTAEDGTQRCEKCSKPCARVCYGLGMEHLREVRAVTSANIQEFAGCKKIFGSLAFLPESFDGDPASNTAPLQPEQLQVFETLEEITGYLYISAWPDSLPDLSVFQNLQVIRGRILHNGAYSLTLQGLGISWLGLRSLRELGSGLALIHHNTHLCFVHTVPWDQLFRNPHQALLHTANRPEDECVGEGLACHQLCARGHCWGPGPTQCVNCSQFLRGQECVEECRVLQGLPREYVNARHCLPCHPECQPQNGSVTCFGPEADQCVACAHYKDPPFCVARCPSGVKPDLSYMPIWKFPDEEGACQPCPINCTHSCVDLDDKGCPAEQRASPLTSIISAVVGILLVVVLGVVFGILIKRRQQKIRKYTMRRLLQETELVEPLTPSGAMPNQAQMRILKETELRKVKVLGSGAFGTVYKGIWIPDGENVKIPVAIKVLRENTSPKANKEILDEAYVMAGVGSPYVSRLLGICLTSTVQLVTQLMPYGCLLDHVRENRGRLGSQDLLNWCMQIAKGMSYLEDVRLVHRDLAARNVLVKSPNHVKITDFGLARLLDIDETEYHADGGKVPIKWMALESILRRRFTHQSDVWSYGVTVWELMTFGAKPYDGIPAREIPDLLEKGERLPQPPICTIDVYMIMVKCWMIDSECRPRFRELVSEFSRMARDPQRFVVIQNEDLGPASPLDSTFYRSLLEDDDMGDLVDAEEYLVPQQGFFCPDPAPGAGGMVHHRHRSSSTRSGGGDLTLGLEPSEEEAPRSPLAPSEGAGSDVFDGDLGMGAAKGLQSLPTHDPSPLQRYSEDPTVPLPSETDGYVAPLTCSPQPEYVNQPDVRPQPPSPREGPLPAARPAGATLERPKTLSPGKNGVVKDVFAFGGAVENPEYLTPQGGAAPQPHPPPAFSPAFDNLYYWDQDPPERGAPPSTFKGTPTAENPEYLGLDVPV
A short description of assay [3]: SK-BR-3 cell growth inhibitors, pilot screen, 24 h, human (AID 572;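 active = viability at or below 10% of carrier control in both of two separate runs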;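 also: compound exposure lasted between 18 and 24 h rather than exactly 24 h; 100% = carrier-treated control wells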). Conditions: SK-BR-3 viability, CellTiter-Glo luminescence, at 10 µM, stronger effect = lower value. On the technique in general: Cellular ATP, detected with luciferase, serves as a proxy for viable cell number.
Assay [4] in a line: HUVEC growth inhibition – cell-based, human, primary screen (AID 575;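 active = viability at or below 30% in both replicate assays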;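 also: 100% = median of untreated cell wells with 0.1% DMSO on each plate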). Conditions: HUVEC proliferation, CellTiter-Glo luminescence, 72 h; at 10 µM; stronger effect = lower value.
A short description of assay [5]: growth inhibitors of H69AR lung tumor, primary screen, human, duplicate replicates (AID 580;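 active = viability at or under a set limit in both replicates, limit being median viability minus 3 SD, cut at about 48% in these data, passing the limit was not always enough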;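 also: 100% = mean luminescence of untreated wells and 0% = no signal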). The settings on record: H69AR lung tumor cells viability, ATP luminescence, 72 h; at 10 µM; stronger effect = lower value.
Assay [6] can be described thus: reversal of MRP1-mediated doxorubicin resistance, pilot screen, H69AR cells, doxorubicin co-treatment (AID 601;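 active = viability loss from added drug above about 55%, and viability with drug at most 40%, in both replicates, limit read from the data, passing the limit was not always enough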). The settings on record: CellTiter-Glo, 72 h, at 10 µM; for differential viability (reversal): stronger effect = higher value.
Assay [7] in a line: 384-well plate pilot, post-Golgi transport modulator project, inhibition of yeast transport mutant growth (AID 636; in the data active = inhibition above about 31%). Conditions: absorbance 615 nm, about 18 h, stronger effect = higher value.
A short description of assay [8]: growth suppression of yeast trafficking mutant, preliminary HTS, modulators of trafficking downstream of Golgi apparatus project, 1536-format plate, OD 615 nm (AID 637; in the data active = inhibition above about 30%). The settings on record: yeast transport mutant growth, absorbance 615 nm, 18 h; stronger effect = higher value.
A short description of assay [9]: OD615 S. cerevisiae growth inhibition, permissive medium, pilot counter-assay, permissive growth control for S. cerevisiae lifespan shortening project (AID 705;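 active = growth inhibition above 25% in both replicates, a cutoff set 3 SD above the mean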). Conditions: OD615, 24 h, at 10 µM, stronger effect = higher value.
Assay [10] is described as follows: Restrictive medium S. cerevisiae growth inhibition, OD615, pilot screen of yeast lifespan reduction project, restrictive growth control (AID 706;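 active = growth inhibition above a set limit, 3 SD over mean compound inhibition, in both replicates, cut at about 43% in these data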;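 also: modified DeaD lifespan yeast strain shifted to restrictive glucose medium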). Conditions: OD615, 48 h, at 10 µM, stronger effect = higher value.
Assay [11] in a line: viability gain of MRP-1-high H69AR cells under doxorubicin, pilot screen, MRP-1 activator project, CellTiter-Glo, duplicate (AID 807;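 active = viability increase at or above a cutoff of the median across tested compounds plus 3 SD, cut at about 8.5% in these data, passing the limit was not always enough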;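 also: compound pretreatment 18-22 h then 72 h combined with doxorubicin; 0% = doxorubicin alone and 100% = vehicle without doxorubicin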). The settings on record: H69AR viability with doxorubicin, CellTiter-Glo luminescence; at 10 µM; stronger effect = higher value.
A short description of assay [12]: growth suppression of beta-catenin knockout HCT116, pilot screen, human colon tumor cells (AID 823;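 active = cell viability at or below a set limit in both duplicate runs, the limit being the all-compound median minus 4 SD, cut at about 23% in these data, passing the limit was not always enough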;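 also: 0% = wells killed by 20 µM Hyamine and 100% = untreated DMSO cell wells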). The settings on record: CellTiter-Glo, 60 h, at 10 µM, stronger effect = lower value.
A short description of assay [13]: growth suppression of PTEN-deleted HCT116, pilot screen, cell-based, HCT116 clonal line, CellTiter-Glo (AID 824).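 Also: 0% = 20 µM Hyamine control and 100% = vehicle cell control.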 The settings on record: 60 h, at 10 µM, stronger effect = lower value.
Assay [14] is described as follows: inhibitors of the yeast RAM network, pilot screen, dse1pr::URA3 reporter, 5-FOA selection (AID 869;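 active = inhibition over a set limit, the all-compound mean plus 3 SD, in both replicate runs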;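 also: 0% = DMSO wells with no growth and 100% = 10 µM 1-NA-PP1 with full growth; RAM network block rescues cells from 5-FOA so hits raise OD615 growth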). Conditions: S. cerevisiae dse1pr::URA3 5-FOA growth, OD615, 2 d; at 10 µM; stronger effect = higher value; strain carries analog-sensitive mutant Cbk1 kinase.
Assay [15] in a line: RAM signaling pathway blockade in yeast – S. cerevisiae, Pdr1DBD-CYC8 efflux-inhibited sensitized strain, primary screen (AID 1298;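 active = RAM network inhibition above 8.4% in each of two replicates, 3 SD over the compound average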;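 also: 0% = DMSO untreated cells without growth and 100% = 10 µM 1-NA-PP1 full growth; higher means more yeast growth rescued from 5-FOA killing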). Conditions: S. cerevisiae cbk1-as DSE1-URA3 strain, 5-FOA growth OD615, 2 d; at 50 µM; stronger effect = higher value.
[16] abbreviates: H69AR cells + 2 uM doxorubicin, measured here: viability with 2 uM doxorubicin, stronger effect = lower value.
The mark [17] stands for this setting: H69AR cells, compound alone cytotoxicity.

For the molecule `Cc1ccc(C)c(C(=O)CC2(O)C(=O)N(C)c3ccccc32)c1` (stereo not given), the viability in assay [1] was 112%; in [3], 112% (inactive); in assay [4] it was 105% (inactive); in assay [5], 92.2% (inactive); in assay [6] (setting [16]), 82.1%; in [6] (setting [17]), 92.2%. The viability in assay [12] is 107% (inactive); in assay [13], 97.2% (inactive). Moreover, in assay [2], the Her2 level was 113% (inactive). In assay [6] (H69AR cells + 2 uM doxorubicin), the differential viability (reversal) is 10.1% (inactive). Also, the values for the inhibition in assay [7], in assay [8] and in assay [14] were -4.68% (inactive), -1.5% (inactive) and 3.41% (inactive), respectively. Moreover, the results for the growth inhibition in assay [9] and in [10] were -8.69% (inactive) and -12.9% (inactive), respectively. In addition, the viability increase in assay [11] is -0.65% (inactive). For the same molecule, the RAM network inhibition in assay [15] was -0.11% (inactive).

As for `CS(=O)(=O)Nc1ccccc1C(=O)O`, the viability in assay [1] is 102%; in [3] it was 102% (inactive); in assay [4], 91.5% (inactive); in [5] it was 98.8% (inactive); in assay [6] (setting [16]), 96.3%; in [6] (setting [17]), 98.8%. Moreover, the viability in assay [12] was 94.9% (inactive); in assay [13], 97.6% (inactive). For the same molecule, the Her2 level in [2] was 80.5% (inactive). The differential viability (reversal) in [6] (H69AR cells + 2 uM doxorubicin) is 2.55% (inactive). Moreover, the inhibition in assay [7] was -2.34% (inactive); in assay [8], -5.17% (inactive); in assay [14], 0.72% (inactive). For the same molecule, the growth inhibition in assay [9] was -7.19% (inactive); in assay [10], -1.03% (inactive). Moreover, in assay [11], the viability increase was -1.2% (inactive). For the same molecule, the RAM network inhibition in [15] is 2.56% (inactive).

Take `CCOC(=O)c1c(C)n(OCc2ccccc2)c2ccc3c(no[n+]3[O-])c12`: the viability in assay [1] was 60%; in [3], 60% (inactive); in [4], 64.8% (inactive); in assay [5], 52.9% (inactive); in assay [6] (setting [16]) it was 67.1%; in assay [6] (setting [17]), 52.9%. Moreover, the viability was 62.8% (inactive) in assay [12] and 62.9% (inactive) in assay [13]. Further, the Her2 level in assay [2] is 78.5% (inactive). In assay [6] (H69AR cells + 2 uM doxorubicin), the differential viability (reversal) is -14.2% (inactive). The results for the inhibition in [7], in [8] and in assay [14] were -3.24% (inactive), -2.95% (inactive) and 1.99% (inactive), respectively. Also, the growth inhibition in assay [9] was -12.4% (inactive); in [10] it was -11.1% (inactive). Further, the viability increase in assay [11] was -3.24% (inactive). Besides, in assay [15], the RAM network inhibition was 5.8% (inactive).

Regarding `O=C(c1ccc2nc(N3CCCCC3)sc2c1)N1CCN(c2ccccn2)CC1`, the viability in assay [1] was 87%; in assay [3], 87% (inactive); in [4], 68.1% (inactive); in [5], 102% (inactive); in assay [6] (setting [16]) it was 100%; in [6] (setting [17]), 102%. Also, the viability in assay [12] is 106% (inactive); in [13], 98.6% (inactive). Also, the Her2 level in assay [2] was 102% (inactive). The differential viability (reversal) in assay [6] (H69AR cells + 2 uM doxorubicin) is 2.3% (inactive). Further, the inhibition in [7] was -1.54% (inactive); in assay [8], 1% (inactive); in [14], 2.38% (inactive). Further, the growth inhibition in assay [9] was 2.65% (inactive); in [10] it was -0.825% (inactive). Besides, in assay [11], the viability increase is 0.27% (inactive). Moreover, in [15], the RAM network inhibition is -1.58% (inactive).

In the case of `Cc1cccc(C2CC(c3ccccc3)Nc3nc(N)nn32)c1` (stereo not given), the viability in assay [1] was 92%; in assay [3], 92% (inactive); in assay [4], 92.7% (inactive); in [5], 108% (inactive); in assay [6] (setting [16]) it was 99.5%; in [6] (setting [17]) it was 108%. The results for the viability in assay [12] and in assay [13] were 99.8% (inactive) and 88.2% (inactive), respectively. In addition, in assay [2], the Her2 level is 94.5% (inactive). In assay [6] (H69AR cells + 2 uM doxorubicin), the differential viability (reversal) was 8.54% (inactive). Moreover, the inhibition in assay [7] is -4.13% (inactive); in assay [8], 1.15% (inactive); in [14], -0.64% (inactive). In addition, the growth inhibition in [9] was 1.73% (inactive); in assay [10], 3.52% (inactive). In assay [11], the viability increase is -0.5% (inactive). In assay [15], the RAM network inhibition is 0.21% (inactive).

For orientation: viability means a read-out of living cells in per cent, often relative to untreated cells. The term inhibition denotes the drop in the measured response relative to a control, in per cent.

These data come from PubChem BioAssay.
